# Screening data: PubChem, National Center for Advancing Translational Sciences (NCATS)
# Only a selection was taken, and hits are over-represented in it overall.
# ALOX12 inh: blocks human arachidonate 12S-lipoxygenase; P18054; purified 12hLO, xylenol orange hydroperoxide absorbance; Potency, µM (highest dose often 108 µM), for inactives: top-dose activity change, negative = inhibition, hits mostly inhibitors; 1.1% of 580,000 active; further: potency means the concentration at half of the fitted maximal effect
# Target sequence (P18054 whole entry, looked up): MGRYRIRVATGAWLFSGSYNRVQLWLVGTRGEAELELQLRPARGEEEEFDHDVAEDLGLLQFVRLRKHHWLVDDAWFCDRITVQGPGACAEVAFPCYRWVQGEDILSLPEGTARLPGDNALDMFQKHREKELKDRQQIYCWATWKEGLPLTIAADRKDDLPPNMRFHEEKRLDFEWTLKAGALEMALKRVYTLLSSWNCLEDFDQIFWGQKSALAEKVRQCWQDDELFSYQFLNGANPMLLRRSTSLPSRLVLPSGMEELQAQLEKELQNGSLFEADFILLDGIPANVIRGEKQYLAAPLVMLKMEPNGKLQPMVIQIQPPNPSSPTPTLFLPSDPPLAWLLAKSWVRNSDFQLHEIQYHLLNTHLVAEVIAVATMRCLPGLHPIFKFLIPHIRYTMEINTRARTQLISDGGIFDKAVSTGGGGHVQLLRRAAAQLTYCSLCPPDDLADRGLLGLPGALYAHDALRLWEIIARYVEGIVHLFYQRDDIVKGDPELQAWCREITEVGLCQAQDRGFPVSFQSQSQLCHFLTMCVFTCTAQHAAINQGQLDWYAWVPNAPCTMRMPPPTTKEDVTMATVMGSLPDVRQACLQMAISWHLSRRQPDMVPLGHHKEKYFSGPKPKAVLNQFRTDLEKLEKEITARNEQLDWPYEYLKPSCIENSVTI
#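 Hydroperoxide product was detected by ferrous iron/xylenol orange as the 573 to 405 nm absorbance ratio. Arachidonic acid at 40 uM (final) was turned over for 30 min at room temperature by 150 nM human 12hLO, pH 7.0 Hepes buffer, after 15 min compound preincubation.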
# HT1080 IDH1KD tx: kills HT-1080 cells with IDH1 knockdown | 2% of 360,000 active | Potency, µM (doses to about 46.1 µM), for inactives: top-dose activity, negative = toxicity, actives largely listed as cytotoxic | HT-1080 IDH1 knockdown viability, ATP luminescence, 48 h | AID 686971;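 further: potency means the concentration at half of the fitted maximal effect; 0% = DMSO wells and -100% = cell-free medium wells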
#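 Luminescent ATP read-out (CellTiter-Glo, 10 min at room temperature) after 48 h compound exposure at 37 °C gave viability of IDH1-knockdown HT-1080 cells. Activity was normalised to DMSO and cell-free wells, then fitted as concentration-response curves.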
# IL-1B inflam inh: blocks inflammasome-driven IL-1 beta release. THP-1 LPS/ATP IL-1B secretion, AlphaLISA, 16 h; active compounds read low. activity change, % at 57.5 µM. 4.7% of 360,000 active. AID 743279; in the data active means activity change below about -50%; inconclusive means mostly about -30% to -49%
#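 Secreted IL-1B measured by AlphaLISA bead assay after 16 h compound exposure of THP-1 cells; compounds (final up to 57.5 uM) added 1 h before LPS (250 ng/mL) and ATP (1.25 mM) stimulation; lower signal means less secretion.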
# DT40 TDP1 no CPT: qHTS for Inhibitors of human tyrosyl-DNA phosphodiesterase 1 (TDP1): qHTS in cells in absence of CPT; DT40 Tdp1-/- hTDP1 cells, no CPT, ATP luminescence, 48 h; Potency, µM (titrated, usually from 46.2 µM), for inactives: top-dose activity change, negative = growth inhibition, most hits filed as inhibitors; 15% of 420,000 active; AID 686978, 2013; further: potency means the concentration at half of the fitted maximal effect; nearly all actives have a fitted effect of over 55% in size
#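 No-CPT arm: Tdp1-/-;hTDP1 DT40 cells (400/well) plus compounds, incubated ≥48 hr at 37 °C. Readout CellTiter-Glo luminescence.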
# HT1080-NT tox: kills 2HG-producing HT-1080-NT fibrosarcoma cells. Potency, µM (series often up to 46.1 µM), without a hit: top-dose activity, negative = less viability, hits mostly cytotoxic. 1.6% of 360,000 active. HT-1080-NT fibrosarcoma viability, CellTiter-Glo ATP luminescence, 48 h;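 further: NT is the 2HG producing partner of a matched IDH1 knockdown line; potency means the concentration at half of the fitted maximal effect; 0% = DMSO-treated cells and -100% = media-only wells without cells; nearly all actives have a fitted effect of over 55% in size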
#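 A 48-hour cytotoxicity screen used HT-1080-NT cells plated 2 hours before compound delivery. ATP-based CellTiter-Glo luminescence measured viability, normalized to DMSO and no-cell controls.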
# DT40 TDP1 CPT: DT40-hTDP1 cell growth loss with CPT; AID 686979; 12% of 420,000 active; Potency, µM (series often up to 46.2 µM), for the others: at the highest dose activity change, negative = growth inhibition, usual class: inhibitors; chicken DT40 Tdp1-/-;hTDP1 cells + 20 nM CPT, ATP luminescence, 48 h; further: potency means the concentration at half of the fitted maximal effect; nearly all actives have a fitted effect of over 55% in size
#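 Cell growth measured by CellTiter-Glo luminescence after a minimum 48 h, 37 C compound exposure with 20 nM CPT in Tdp1-knockout DT40 cells stably expressing hTDP1, seeded 400/well; qHTS titration format.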
# Active calls of the source: *; i = inactive; u = inconclusive; x = no result given; ! = not active in a repeat; [ ] = another dose, or the depositor's remark. Unless noted, the call rests on the fitted dose curve; in most records, active means well fitted curve in the direction sought with a large enough effect; inconclusive means small, poorly fitted or top-dose-only effect, or another doubt; inactive means no such curve, though single readings can be large; an effect the other way counts as inactive or inconclusive. Unless noted, on the % scale 0 is the no-effect control and ±100 the full control effect.
SMILES,ALOX12 inh,HT1080 IDH1KD tx,IL-1B inflam inh,DT40 TDP1 no CPT,HT1080-NT tox,DT40 TDP1 CPT
O=c1c2ccccc2nc(COc2ccccc2)n1/N=C/c1ccc(O)c(O)c1,3.55µM*,-11.8%,-27.0,10.3µM*,4.3%,14.6µM*
CCC[C@H](Nc1nc(-c2ccc(NC(=O)NCC)c(OC)c2)ncc1C)c1cccnc1,25.3%[57.4 µM],x,x,x,x,x
CCOc1ccc(NC(=O)c2ccc3ccccc3n2)cc1OC,-8.6%,x,x,x,x,x
CCOc1ccccc1CN(C)C(=O)CN1CC(c2ccccc2)CC1=O (stereo unspecified),-22.6%,x,x,x,x,x
O=C(N/N=C/c1ccc(F)cc1)c1cc(-c2ccc3c(c2)OCO3)n[nH]1,-14.5%,u,-11.3,23.1µM*,u,15.1%
CN(C)c1ccc(N2C(=O)CC(Sc3ccccc3C(=O)O)C2=O)cc1 (stereo unspecified),-16.2%,8.1%,0.0,u,6.0%,13µM*
COc1cnc(-c2ccccn2)nc1Oc1ccc(Cl)c2ccccc12,-2.8%,-28.8%,-9.9,1.16µM*,-12.2%,1.3µM*
C=C1C(=O)O[C@@H]2[C@H]3O[C@]3(C)CC/C=C(\C)CC[C@@H]12,3.0%,18.4µM*,-110.4*,5.17µM*,9.2µM*,4.61µM*
COc1ccc2c(c1)CCc1sc(NC(=O)c3ccco3)nc1-2,x,16.8%,6.4,u,29.8%,u
COc1cc(C(C)=O)ccc1OCC(=O)N1CCC(Cc2ccccc2)CC1,-1.4%,-14.2%,-9.9,u,-14.8%,u
Cc1cc(C)cc(NC(=S)N2CCN(c3ncc(C(F)(F)F)cc3Cl)CC2)c1,392.8%,15.7%,7.3,u,11.7%,u
COc1ccc(N2CCN(C(=O)C(CC(C)C)NS(=O)(=O)c3ccc4nc(C)sc4c3)CC2)cc1 (stereo unspecified),-23.3%,x,x,-82.3%,x,11.6µM*
CCn1cc(C(=O)N2CCCC(N3CCN(c4cccc(C(F)(F)F)c4)CC3)C2)cn1 (stereo unspecified),10.0%,-1.0%,3.8,u,-0.2%,u
CCOc1ccc(-c2nnc(SCC(=O)c3ccccc3)n2-c2ccccc2)cc1,u,x,x,6.51µM*,x,u
O=C(CNC(=O)c1ccco1)OCC(=O)c1ccc([N+](=O)[O-])cc1,-25.7%,0.2%,-76.5*,u,6.3%,u
COCCNC(=O)C1CCN(C(=O)C2CN(c3ccc(OC)cc3)C(=O)N2)C1 (stereo unspecified),44.8%,x,x,x,x,x
O=C1OC(/C(=C\Nc2cc(Cl)ccc2O)[N+](=O)[O-])c2ccccc21 (stereo unspecified),u,u,-170.2*,u,u,9.3%
Cn1cccc1C(=O)N1CCC2(CCN(C(=O)Nc3ccccc3)CC2)CC1,-10.7%[57.4 µM],x,x,u,x,u
COc1ccc(NC(=O)CCc2nc3ccccc3c(=O)[nH]2)cc1S(=O)(=O)N1CCCCC1,249.7%,-12.5%,6.3,-26.5%,-16.5%,-25.9%
O=C(CSc1nc(-c2ccc(Cl)cc2)cs1)N1CCCc2ccccc21,-34.5%,x,x,x,x,x
CCC(C(=O)NCc1ccc(F)cc1)N(Cc1ccco1)C(=O)c1snc(C(N)=O)c1N (stereo unspecified),-17.8%,-7.8%,-1.4,-19.9%,7.1%,-6.1%
Cn1ncc(Cl)c1C(=O)Nc1ccncc1,0.0%,2.3%,u,-10.8%,6.7%,-3.1%
Cc1ccc(OCC(=O)Nc2ccccc2C(=O)OCc2cc(=O)n3c(C)csc3n2)cc1,-25.7%,x,x,20.6µM*,x,16.4µM*
CC[C@]12c3[nH]c4ccc(OC)cc4c3CCN1C(=O)C(CC(=O)NCC13CC4CC(CC(C4)C1)C3)C[C@@H]2C(=O)N1CCN(C(=O)c2ccco2)CC1 (stereo partly specified),x,u,-54.8*,8.2µM*,-29.2%,11.6µM*
CCc1nc2c(OCC(=O)c3ccc(Cl)cc3Cl)cccn2c1N(C=O)Cc1ccc(OC)cc1,u,u,1.4,18.4µM*,-28.2%,23.1µM*
SMILES,ALOX12 inh,HT1080 IDH1KD tx,IL-1B inflam inh,DT40 TDP1 no CPT,HT1080-NT tox,DT40 TDP1 CPT
CC(=O)N1c2ccccc2[C@@H](C)[C@@H]1C,0.0%,12.5%,26.5,-9.9%,4.7%,-13.1%
CC(C)NC(=O)/C(C#N)=C/c1ccc(N(C)C)o1,u,26.1%,-6.5,-17.6%,24.9%,10.1%
N#C/C(=C/c1cccc([N+](=O)[O-])c1)C(=O)Nc1ccccc1O,0.5%,-1.6%,-7.0,u,-2.2%,3.66µM*
COCc1noc([C@@H]2CN(S(=O)(=O)c3ccc(C#N)cc3)C[C@H]2C(N)=O)n1,-14.4%,x,x,x,x,x
Cc1cc(C)n(-c2nnc(Nc3ccc(C)c(Cl)c3)c3ccccc23)n1,-9.0%,x,x,8.2µM*,x,u
CCc1nc(OCC(=O)c2ccccc2)c(C#N)c2c1COC(C)(C)C2,40.3%,0.0%,-7.5,18.4µM*,4.7%,u
O=C(COC(=O)c1cccc([N+](=O)[O-])c1)c1ccc(OCc2ccccc2)cc1,-5.8%,21.2%,-12.1,13µM*,15.7%,u
COc1ccc(C2c3ccc4ccccc4c3Oc3ncn(CCN(C)C)c(=N)c32)cc1 (stereo unspecified),0.0%,u,-97.8*,20.6µM*,u,u
CCOc1cccc2sc(=NC(=O)c3ccc(S(=O)(=O)N4CCOCC4)cc3)n(C)c12,3.3%,-6.4%,18.1,20.6µM*!,4.3%,14.6µM*!
O=Cc1c[nH]c2cccc(OCc3ccccc3)c12,-17.6%,-20.9%,-79.3*,23.1µM*,-4.2%,u
Fc1ccc(-c2noc3ncnc(NCCc4ccc(Cl)cc4)c23)cc1,-4.1%,x,x,10.3µM*,x,14.6µM*
CSc1ccccc1NC(=O)c1ccccn1,9.4%,4.5%,-22.4,2.06µM*,4.9%,1.3µM*
COc1cccc(CNC(=O)c2ccc(-c3nc(CS(=O)c4ccccc4)c(C)o3)cc2)c1 (stereo unspecified),-24.2%,x,x,16.4µM*,x,u
Cc1c(NC(=O)/C(C#N)=C/c2ccc(-c3ccc(Cl)c(Cl)c3)o2)c(=O)n(-c2ccccc2)n1C,-7.0%,19.1%,-51.9*,13µM*,5.1%,18.4µM*
Cc1cccc(C(C)C)c1NC(=O)CN(C)Cc1cccc(F)c1,-3.1%,-9.4%,-4.5,23.1µM*,-2.3%,u
Cc1ccc(S(=O)(=O)Cc2ccc(C(=O)N3CCN(c4cccc(C)c4C)CC3)o2)cc1,2.0%[57.4 µM],3.66µM*,65.6,2.59µM*,u,1.84µM*
COCCNc1nc(NCCCN(C)C)c2sccc2n1,-4.3%,7.1%,-7.7,-13.4%,u,-12.2%
CC1(C)CCCC(C)(C#CCN2CCN(c3ccccc3)CC2)O1 (stereo unspecified),-26.5%,x,x,x,x,x
COCCCNC(=O)c1oc2c(c1C)-c1nn(Cc3ccc(Cl)cc3)cc1CC2,u,x,x,18.4µM*,x,23.1µM*
CN(C)c1ccc(/C=N/NC(=O)c2cc(-c3ccc4c(c3)OCO4)n[nH]2)cc1,138.0%,u,19.5,20.6µM*,5.8µM*,18.4µM*
Cc1cc(N)cc(C)c1-c1c(Br)cc(N)cc1Br,u,u,14.2,18.4µM*,u,13µM*
